An excerpt weighted towards active compounds, which were near 10% of everything screened.
MmCpn inh = inhibitors of Methanococcus maripaludis chaperonin TRiC (MmCpn). purified Mm-Cpn ATPase, ADP Transcreener TR-FRET. Potency, µM (top dose mostly 76.9 µM), most hits filed as inhibitors. actives 0.031% (n = 330,000); further: nearly all actives have a fitted effect of over 80% in size
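Reaction buffer contained 30 mM Tris pH 7.4, 100 mM KCl, 5 mM MgCl2 and 1 mM DTT. Mm-CPN (25 nM final) hydrolysed 10 uM ATP over 30 min at 37°C; ADP was read by HTRF.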
PLK1 PBD inh = inhibitors of human PLK1 polo-box domain binding; Potency, µM, most hits filed as inhibitors; Plk1 PBD binding of FITC phosphopeptide, fluorescence polarization; actives 2.8% (n = 360,000); P53350; further: series mostly up to about 57 µM; nearly all actives have a fitted effect of over 65% in size
Target sequence (P53350 whole entry, looked up, the tested form may be a part): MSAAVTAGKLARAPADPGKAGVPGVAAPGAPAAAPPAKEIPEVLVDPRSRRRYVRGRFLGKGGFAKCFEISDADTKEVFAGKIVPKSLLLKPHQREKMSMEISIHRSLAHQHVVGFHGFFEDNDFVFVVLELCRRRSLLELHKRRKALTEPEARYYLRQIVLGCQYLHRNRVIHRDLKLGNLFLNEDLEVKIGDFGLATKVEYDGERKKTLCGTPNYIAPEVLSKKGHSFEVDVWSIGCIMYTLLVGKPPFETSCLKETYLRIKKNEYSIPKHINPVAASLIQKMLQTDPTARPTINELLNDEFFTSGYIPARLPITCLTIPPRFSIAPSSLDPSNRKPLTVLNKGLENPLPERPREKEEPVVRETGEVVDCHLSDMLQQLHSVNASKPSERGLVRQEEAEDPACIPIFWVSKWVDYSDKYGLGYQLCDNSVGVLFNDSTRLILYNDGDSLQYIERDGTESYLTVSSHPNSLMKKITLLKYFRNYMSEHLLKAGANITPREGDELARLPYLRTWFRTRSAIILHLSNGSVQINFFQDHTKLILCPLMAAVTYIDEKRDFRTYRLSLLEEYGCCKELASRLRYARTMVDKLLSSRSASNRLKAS
G9a block = inhibitors of human histone lysine methyltransferase G9a; Potency, µM (highest dose often 102 µM), most hits filed as inhibitors; actives 8.8% (n = 350,000); Q96KQ7; G9a H3K9 monomethylation, AlphaScreen, 2 h; further: nearly all actives have a fitted effect of over 75% in size
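Methyltransferase reactions run at room temperature for 2 h (20 nM enzyme, 500 nM biotin-H3K9 peptide, 20 uM SAM) after a 15 min compound preincubation; product detected by AlphaScreen beads and anti-H3K9me1 antibody.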
CCT modulator = cytosolic chaperonin activity modulation | purified chaperonin ATPase assay, HTRF ADP detection, 30 min | actives 0.3% (n = 360,000) | activity change, % (test concentration not listed), hits read low | AID 651819; in the data active means activity change below about -30%
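TRiC at 40 or 20 nM final (batch-dependent) in 30 mM Tris pH 7.4, 100 mM KCl, 5 mM MgCl2, 1 mM DTT, with compound at single 76 uM and 10 uM ATP, 30 min at 37 deg C. ADP detected by HTRF Transcreener, 665/615 ratio.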
Sfp PPTase inh = blocks B. subtilis Sfp PPTase activity. Q9F4F7. Potency, µM, actives largely listed as inhibitors. actives 3.5% (n = 310,000). Biochemical Sfp PPTase activity, qHTS;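 further: the enzyme is Sfp with the accession as filed and its product quenches rhodamine fluorescence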
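With Hepes-Na pH 7.6 buffer containing 10 mM MgCl2, Sfp (15 nM) modified BHQ-2-YbbR (12.5 uM) using rhodamine-CoA (5 uM). Two reads 30 minutes apart at 525/598 nm yielded each well's rate.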
VDR inhibitor = blocks the human vitamin D receptor | VDR-SRC2-3 peptide fluorescence polarization, 2 h | P11473 | actives 0.93% (n = 400,000) | AID 504847 | Potency, µM, most hits filed as inhibitors
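Fluorescence polarization assay measuring small-molecule disruption of VDR binding to the coregulator peptide SRC2-3. Compounds were pin-transferred (23 nl) into the reagent mix and incubated 2 h at room temperature before reading.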
A number is an active result; – = inactive; ? = inconclusive; · = no result given; [ ] = remark or other dose. Unless noted, the call rests on the fitted dose curve; in most records, active means well fitted curve in the direction sought with a large enough effect; inconclusive means small, poorly fitted or top-dose-only effect, or another doubt; inactive means no such curve, though single readings can be large; an effect the other way counts as inactive or inconclusive.

SMILES	MmCpn inh	PLK1 PBD inh	G9a block	CCT modulator	Sfp PPTase inh	VDR inhibitor
O=C(NC1CCCCC1)c1cc(-c2ccccn2)nc2ccccc12	–	–	50.1µM	–	–	–
O=C(Nc1ccccc1OCc1cc(=O)n2ccccc2n1)Nc1ccccc1C(F)(F)F	·	·	–	·	·	–
N#CCCN1CCN(S(=O)(=O)c2ccc(S(=O)(=O)NC3CCCC3)cc2)CC1	–	–	35.5µM	–	–	–
N#Cc1nc(-c2cccs2)oc1NCCc1ccccc1	–	–	35.5µM	–	–	–
O=C(CSc1nc2ccc(Cl)cc2[nH]1)NCCc1ccccc1	–	–	79.4µM	–	–	–
COc1cnc(-c2ccccn2)nc1N(C)C	–	–	–	–	15.8µM	–
CCn1c2ccccc2c2cc(CN3CCN(Cc4cc(OC)ccc4O)CC3)ccc21	–	–	10µM	–	50.1µM	?
Cn1nc(-c2ccncc2)nc2c(=O)n(C)c(=O)nc1-2	·	·	·	·	·	–
O=C(Nc1ccccc1NC(=O)c1csnn1)c1csnn1	–	–	·	–	?	–
COc1ccc(CCNC(=O)Cc2c(C)c3ccc(O)c(C)c3oc2=O)cc1OC	·	·	–	·	·	–
CC(C)(C)c1ccc(-c2nnc(SCC(=O)NC3CCS(=O)(=O)C3)n2N)cc1 (stereo not drawn)	–	?	20µM	–	–	–
CC(=O)c1cc2c(cc1N/C(=N/S(=O)(=O)c1ccc(C)cc1)c1ccc(F)cc1)OCO2	·	·	–	·	·	–
O=[N+]([O-])c1cccc(-c2ccc(C(=S)N3CCOCC3)o2)c1	–	–	·	–	20µM	–
Nc1c(Cl)cc2c(c1Br)Cc1ccccc1-2	·	–	·	–	·	–
CCC(c1ccccc1)C(CC)c1cc(O)c(O)c(O)c1 (stereo not drawn)	·	6µM	·	–	·	?
C=CCn1c(CCC(O)CCCCC)n[nH]c1=S (stereo not drawn)	–	–	7.1µM	–	–	–
Cc1cc(C(=O)CSc2nnnn2-c2ccc(O)cc2)c(C)n1C	–	24µM	?	–	–	–
Cc1c(-c2cc(Br)ccc2O)nc2cc3c(cc2c1C)OCO3	–	–	44.7µM	–	–	–
N#Cc1nc(-c2ccccc2)oc1N1CCCCC1	–	–	?	–	–	–
Cc1ccccc1CS(=O)(=O)c1ncc(Cl)c(C(=O)Nc2ccc(F)cc2)n1	–	18.9µM	22.4µM	–	?	–
C[C@@H]1C=C[C@](Cc2ccccc2)(C(=O)NCCc2c[nH]c3ccccc23)N1C(=O)c1ccccc1	–	–	50.1µM	–	–	–
CC1CCN(c2oc(Cc3cccc4ccccc34)nc2C#N)CC1	–	–	8.9µM	–	–	–
CCn1c(C)c(C)c2cc(C(=O)NCc3ccc(OC)cc3OC)ccc21	·	·	?	·	·	–
COCCn1c(C)cc(O)c(C(c2ccccc2F)N2CCN(c3ccccc3)CC2)c1=O (stereo not drawn)	·	·	?	·	·	–
Cc1cc(=O)oc2cc(OC(=O)c3nn(C(C)C)c(=O)c4ccccc34)ccc12	–	?	?	–	–	–
SMILES	MmCpn inh	PLK1 PBD inh	G9a block	CCT modulator	Sfp PPTase inh	VDR inhibitor
CC1CCN(S(=O)(=O)c2ccc3c(ccn3CCC(=O)NCc3ccccc3F)c2)CC1	·	·	–	·	·	–
COc1ccc(CCC(=O)NNC(=O)c2ccc(OC)cc2)cc1	–	–	–	–	–	–
Cc1ccc2oc(=O)c(-c3nc(-c4cccs4)no3)cc2c1	·	·	–	·	·	–
Cc1ccc(CNC(=O)c2sc3nc4c(c(C(F)(F)F)c3c2N)CCC4)cc1	–	–	–	–	–	–
CCOC(=O)CSc1nc2ccccc2c(=O)n1Cc1ccco1	–	–	–	–	–	–
Cc1ccc2nc(N(CCCN(C)C)C(=O)c3sc4ccccc4c3Cl)sc2c1	–	–	50µM	–	45µM	–
Cc1cccc(COCC(Cc2ccccc2)N2CCN(C(=O)c3ccc(Cl)c(Cl)c3)CCC2=O)c1 (stereo not drawn)	–	–	–	–	–	–
CN(C)c1ccc(C(CNC(=O)c2ccc(C#N)cc2)c2c[nH]c3ccccc23)cc1 (stereo not drawn)	–	–	10µM	–	–	–
COc1cccc(NC(=O)COC(=O)c2cc(=O)c3ccccc3o2)c1	–	–	–[12.7 µM]	–	·	?
COc1ccc(CNS(=O)(=O)c2ccc(F)c(C(=O)Nc3c(C)cc(C)cc3C)c2)cc1	·	·	–	·	·	–
C/C(=N\Nc1ccc(Cl)c(C(=O)O)c1)c1ccc(Br)s1	–	23.8µM	35.5µM	–	–	–
CCCCn1c(-c2csc(CC)c2)n[nH]c1=S	–	–	1.8µM	–	20µM	–
N#CC1=C(N)SC(N)=C(C#N)C1c1c(Cl)cccc1Cl	–	?	11.2µM	–	7.08µM	?
Cc1cc(C)nc(-n2nc(C)c(Sc3ccc(F)cc3)c2N)n1	–	?	50µM	–	–	–
CCNc1ccc(-c2nc(-c3ccncc3)no2)cc1[N+](=O)[O-]	·	·	–	·	·	–
COc1ccc(CCN2CC(C(=O)NCc3cccc4[nH]ccc34)CCC2=O)cc1 (stereo not drawn)	–	–	–	–	–	–
COc1ccc(C(=O)N/N=C/c2ccc(OC)c(COc3c(F)c(F)cc(F)c3F)c2)cc1	–	–	?	–	–	–
Cc1ccc(S(=O)(=O)N(CC(=O)N/N=C/c2ccccc2C(=O)O)c2cc(Cl)cc(Cl)c2)cc1	–	42µM	?	–	–	–
Cc1cc(O)c(C=Nc2ccc(Cl)cn2)c(=O)o1	–	–	–[12.7 µM]	–	?	–
CN(c1cccc(NC(=O)COc2ccc(Cl)cc2Cl)c1)S(C)(=O)=O	–	–	–	–	–	–
Cc1cccc(N=C2Sc3nc4c(C)c(C)ccc4cc3CN2CCN2CCOCC2)c1	–	–	?	–	?	–
COc1ccc2nc3oc(C(=O)NCc4ccccc4OC)cc3cc2c1	·	·	–	·	·	?
Cc1cc(Cl)nc2c(C(C)C)cccc12	–	17µM	–	–	–	–
CCOC(=O)CC1C(=O)NCCN1Cc1ccc(OC)c(OC)c1 (stereo not drawn)	–	–	–	–	–	–
Cc1c(Cl)cn2c(=O)cc(CN3CCN(c4ccc(F)cc4)CC3)nc2c1Cl	–	·	50µM	·	?	·

Screening data (PubChem)
